Assay outcomes as filed in PubChem.
SKKanGAS inh: blocks kanamycin growth of S. pyogenes SKKanGAS strain. BacTiter-Glo, 6 h. inhibition, % at 7.5 µM. 300,000 tested, 1.3% active. AID 1662;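 active = mean replicate score, as percent of positive control median, at least 50; inconclusive = mean below 50 but one replicate at or above 50; inactive = mean and every replicate below 50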;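 also: strain carries kanamycin resistance gene driven by streptokinase promoter and grows in 40 µg/ml kanamycin; loss of luminescence reflects streptokinase promoter inhibition or plain growth inhibition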
PP5 inh: inhibitors of human protein phosphatase 5 (PP5) | purified PP5c, OMFP substrate fluorescence | 320,000 tested, 0.18% active | inhibition, % at 6.7 µM | P53041 | AID 1987;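 active = inhibition above the campaign's mean inhibition across all tested compounds plus 3 SD, cut at about 9.5% in these data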
IDE act: boosts human insulin-degrading enzyme activity in HEK cells; FAbeta-B cleavage, fluorescence polarization; 0% vehicle, 100% cell-free pure enzyme wells; activation, % at 5.96 µM; P14735; AID 493087; 340,000 tested, 0.073% active;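 active = activation above the mean of all tested compounds plus 3 SD, set per screening campaign, cut at about 17% in these data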
IDE inh: inhibitors of human insulin-degrading enzyme in cells; HEK cells, FAbetaB cleavage, fluorescence polarization; inhibition, % at 5.59 µM; 320,000 tested, 0.41% active; AID 434962;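 active = percent inhibition above the average of all tested compounds plus 3 SD, set per screening campaign, cut at about 16% in these data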;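 also: IDE supplied by intact live HEK cells; FP after avidin binding of uncleaved biotin substrate so inhibition keeps polarization high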
Exocytosis inh: blocks lytic granule exocytosis; 360,000 tested, 0.66% active; TALL-104 LAMP-1 surface exposure, flow cytometry; cells stimulated with thapsigargin and PMA; inhibition, % at 10 µM;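 active = inhibition above about 55%, limit read from the data; inconclusive = no clear call, values can overlap the other calls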
PP1 counter: counter-screen for PP5 inhibitors: inhibitors of human PP1-alpha. P62136. purified PP1alpha, OMFP fluorescence. inhibition, % at 6.7 µM. 320,000 tested, 0.9% active. AID 2235;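 active = inhibition above the mean inhibition of all tested compounds plus 3 SD, computed separately for each screening campaign, cut at about 15% in these data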
A number is an active result; - = inactive; ? = inconclusive; . = no result given. A selection: hits, their analogues and other compounds. The true share with any hit is near 2.8%.

SMILES	SKKanGAS inh	PP5 inh	IDE act	IDE inh	Exocytosis inh	PP1 counter
COc1ccc(CCNC(=O)C2CCC(CNS(=O)(=O)c3ccccc3)CC2)cc1OC (centres undefined)	-	-	.	-	.	-
CC1(C)CC(=O)C=C(c2ccccc2-c2ccc3cc[nH]c3c2)C1=O	.	.	.	.	-	.
Cc1ccccc1C(=O)OCC(=O)NCc1ccco1	.	.	-	-	62	.
CC(=O)c1ccccn1	-	-	-	-	-	-
COc1cc(OC)cc(C(=O)NNC(=S)Nc2ccc(S(N)(=O)=O)cc2)c1	-	-	-	-	-	-
CCc1nc2ccc(C(=O)N(CC)CCN(C)C)cn2c1N(C)C(=O)c1cccc(OC)c1	.	.	.	.	-	.
CCOC(=O)C1CCN(S(=O)(=O)c2ccc3c4c(cccc24)C(=O)N3CC)CC1	.	.	-	-	-	.
CCOc1ccccc1C(=O)OCC(=O)Nc1nnc(-c2ccccc2)o1	77	-	-	-	-	-
O=C(Nc1nnc(C2=COCCO2)o1)c1ccc(Cl)cc1	-	-	-	-	-	-
Cc1ccc(S(=O)(=O)N2CCCC(C(=O)Nc3ccc(C(=O)O)cc3)C2)cc1Cl (centres undefined)	-	-	-	-	-	-
COc1ccc(NS(=O)(=O)c2cccc(C(=O)NNC(=O)c3cc(S(N)(=O)=O)ccc3OC)c2)cc1	-	-	-	-	-	-
Cc1ccc(Cl)cc1NC(=S)N/N=C/c1cccc2ccccc12	80	-	-	-	-	-
Cc1ccc(N/N=C2\CS(=O)(=O)N(C)c3ccsc32)cc1	101	-	-	-	-	-
CC(C)(C)C(=O)NC(=S)NNC(=O)c1sc2ccccc2c1Cl	100	-	-	-	-	-
CCN(CC)CCNC(=O)c1cc(Br)c(N)cc1OC	.	-	-	-	-	-
C/C(=N\NC(=O)c1cc(Br)ccc1O)c1ccccn1	97.3	.	-	.	-	.
Nc1cccc(C#Cc2ccc3c(=O)c4ccccc4oc3c2)c1	.	-	-	-	-	-
COc1ccc(C#Cc2ccc3c(c2)c(=O)c2ccccc2n3C)cc1	91	-	-	-	-	-
COc1cc(/C=C/C(=O)O)cc(S(=O)(=O)NCCO)c1OC	-	-	-	-	-	-
c1ccc(CCn2c3ccccc3c3nnc(SCc4ccc5nonc5c4)nc32)cc1	-	-	-	-	-	-
Cn1c(SCC(=O)N/N=C/c2cc([N+](=O)[O-])ccc2O)nnc1-c1ccccc1	93	-	-	-	-	-
Cn1c2ccccc2c(=O)c2cc(C#Cc3ccc(N)cc3)ccc21	85	-	-	-	-	-
Cc1cccc(NC(=O)CN(C)C(C)C(=O)Nc2ccc(S(=O)(=O)N3CCCC3)cc2)c1C (centres undefined)	.	.	-	.	-	.
CCc1ccc(-c2cc(C(=O)O)c3ccccc3n2)s1	-	.	-	.	-	.
Cn1c(Sc2ccccc2Cl)c(C=O)c2ccccc21	57	-	-	-	-	-
SMILES	SKKanGAS inh	PP5 inh	IDE act	IDE inh	Exocytosis inh	PP1 counter
Cn1c(=S)[nH]c2sc3c(c2c1=O)CCC(C(C)(C)C)C3 (centres undefined)	79	-	-	-	-	-
CCOC(=O)Cc1cc(=O)n2[nH]c(-c3ccc(Cl)cc3)cc2n1	-	-	-	-	-	16
Cc1ccc(S(=O)(=O)Nc2ccc(O)c3ccccc23)c(C)c1	-	.	-	.	-	.
C/C(=N\NC(=O)c1cccc(Br)c1)c1ccccn1	110.5	-	-	-	-	-
C/C(=N\NC(=O)c1ccc(Cl)c(Cl)c1)c1ccc(Br)s1	88	-	-	-	-	-
CC(OC(=O)c1cccc([N+](=O)[O-])c1)C(=O)NCc1ccc2c(c1)OCO2 (centres undefined)	-	-	-	-	-	-
COc1cc(OC)c2c(N)c(C#N)c(C(F)(F)C(F)(F)F)nc2c1	-	-	-	-	-	-
CO[C@H]1C=CO[C@@]2(C)Oc3c(C)c(O)c4c(O)c(c(C=NN5CCN(C6CCCC6)CC5)c(O)c4c3C2=O)NC(=O)C(C)=CC=C[C@H](C)[C@H](O)[C@@H](C)[C@@H](O)[C@@H](C)[C@H](OC(C)=O)[C@@H]1C	105	.	.	.	.	.
Clc1ccc(SCc2cc(Cl)nc(-c3ccccc3)n2)cc1	67	-	-	-	-	-
